Assay outcomes deposited in PubChem BioAssay by ICCB-Longwood Screening Facility, Harvard Medical School.
MgrA-DNA mod = alters Staphylococcus aureus MgrA binding to DNA; fluorescence polarization; inhibition, % (test concentration not listed); hit rate 0.13% among 84,000; AID 602314; in the data active means inhibition above about 30%, passing the limit was not always enough;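 further: 0% = protein plus DNA without compound and 100% = DNA alone without protein; higher means less MgrA bound to DNA so lower polarization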
* = called active by the depositor; + = active, no number. The sample as a whole holds a higher share of hits than the screen did.

SMILES	MgrA-DNA mod
Cc1ccc2oc(-c3ccc(NC(=O)C(F)(F)F)cc3)nc2c1	0
Cc1ccc(-c2ccc(/C=c3\sc4nc5ccccc5n4c3=O)o2)c(Br)c1	-3
Cc1ccnc(NC(=O)c2ccc3c(c2)C(=O)N(Cc2ccco2)C3=O)c1	30*
Cc1cccc(Cc2c(C)c3c(C)[nH]nc3oc2=O)c1	1
Cc1cc(N)c2ccccc2[n+]1CCCCCCCCCC[n+]1c(C)cc(N)c2ccccc21	55*
CNC(=S)N1N=C(c2ccccc2)CC1c1cc2ccc(C)cc2nc1Cl (configuration not stated)	0
CN(C)c1cc(C(F)(F)F)cc(C(F)(F)F)c1	-2
COC(=O)COc1ccc(/C=C2\C(=O)NC(=S)N(c3ccccc3)C2=O)cc1OC	8
COC(=O)C1=C(C)N2[C@@H](C=C1)[C@@](C#N)(C(N)=O)[C@@H](c1ccccc1)[C@@H]2C(=O)OC	60*
O=C1CCN(c2ncc(C(F)(F)F)cc2Cl)CC1	0
CCOC(=O)C1=C(C(C)C)NC(=O)NC1c1ccc(F)cc1 (configuration not stated)	1
NS(=O)(=O)c1cccc(C(=O)NCc2ccccc2)c1	-1
CCOC(=O)c1ccc(-c2ccc(/C=C3\C(=O)N(c4cccc(Cl)c4)N=C3C)o2)cc1	-3
COC(=O)c1c(F)c(F)c(Oc2ccc(Cl)cc2)c(F)c1N1CCCCC1	-1
NC(CO)C(=O)N/N=C/c1ccc(O)c(O)c1O (configuration not stated)	62*
O=C1CC(c2ccccc2)n2nc(NC(=O)c3ccco3)nc2N1 (configuration not stated)	0
CCc1cccc(NC(=S)N(Cc2c[nH]c3ccccc23)C2CCCC2)c1	0
O=C(c1ccco1)N1CCCN(C(=O)c2ccco2)CC1	1
COC(=O)c1ccc([C@@H]2Nc3c(C)cccc3[C@@H]3C=CC[C@@H]32)cc1	0
O=C(c1cccc2c1NC(c1ccc(Br)cc1)C1CC=CC21)N1CCOCC1 (configuration not stated)	1
COC(=O)CCCCC1=C(NC(C)=O)C(NC(=O)c2ccccc2)CS1 (configuration not stated)	-2
COC(=O)c1cc(C(=O)OC)c(C(=O)OC)cc1C(=O)OC	-3
S=C1NCCN1CCOc1ccccc1	3
CC(NC(=O)c1ccc(C(C)(C)C)cc1)c1ccccc1 (configuration not stated)	-1
CCOC(=O)COc1c(Cl)cc(/C=C2/N=C(c3ccco3)OC2=O)cc1OCC	3
SMILES	MgrA-DNA mod
O=S1(=O)C=CC(NCc2ccccc2)C1 (configuration not stated)	-1
Cc1nc2ccccn2c1-c1ccnn1C(=O)c1ccc(Cl)cc1	1
O=C(c1ccc2c(c1)C(=O)N(Cc1ccco1)C2=O)N1CCOCC1	-2
N#Cc1c(-c2ccco2)cc(-c2ccccc2)[nH]c1=O	10
OC1(c2ccc(Cl)cc2)CCN(Cn2nnc3ccccc32)CC1	-1
CCSc1sc(C(=O)O)c(-c2cccs2)c1C#N	-2
NC(=O)CC(c1ccccc1)c1ccc2c(c1)OCO2 (configuration not stated)	-5
COc1ccc(N(C)C(=S)Nc2ccc3nc(-c4ccco4)c(-c4ccco4)nc3c2)cc1	60*
CCN(CC)C(=O)c1cc(-c2ccccc2)on1	0
COc1cccc(N2C(=O)/C(=C/C=C/c3ccco3)C(=O)NC2=S)c1	86*
CN1C(=O)C2(C(C#N)=C(N)Oc3cc(O)ccc32)c2ccccc21 (configuration not stated)	0
CSc1nn(-c2ccccc2)cc1C(=O)Sc1cccs1	4
O=S(=O)(c1cc(Br)c(Cl)s1)N1CCCCC1	1
O=C(/C=C/c1ccco1)/C=C/c1ccco1	98*
N#Cc1c(-c2ccco2)cc(-c2ccco2)[nH]c1=O	56*
COc1cccc(OCCSc2nc(C(C)C)cc(=O)[nH]2)c1	0
COC(=O)c1cccc2c1C(=O)c1ccccc1-2	-1
CC1=C(C(=O)Nc2cc(Cl)ccc2C(=O)NCc2ccc(OC(C)C)cc2)SCCO1	2
COc1ccc2nc3c(nc2c1)-c1cccc2cccc-3c12	-1
O=C(NCCO)c1ccc2nc(-c3ccco3)c(-c3ccco3)nc2c1	36
CC1S/C(=N\NC(=O)CNc2cccc(Cl)c2)N(c2ccccc2)C1=O (configuration not stated)	1
CCOc1ccsc1C(=O)Nc1ccc(OC(F)(F)F)cc1	0
COc1cccc(/C=C2\C(=O)NC(=O)N(c3cccc(OC)c3)C2=O)c1	-6
O=C1N/C(=C/c2ccc(C(F)(F)F)cc2)C(=O)N1c1ccccc1	1
O=C(CSc1nc2cc(Cl)ccc2s1)Nc1ccccc1Cl	0
CC(=O)NN1C(=O)c2cccc3c(N(C)C)ccc(c23)C1=O	61*
O=S(=O)(c1ccc2c(c1)OCCO2)N1CCCCC1c1cccnc1 (configuration not stated)	58*
Nc1cccc2c1C(=O)c1ccccc1-2	53*
